Experimental data taken from PubChem BioAssay (NCI).
Compounds without any hit were thinned out: in the full panel of roughly 79,000, 15% have a hit. Activity calls are given as the source filed them. Rule as the data show it: active = growth inhibition above about 70%; inactive = the rest.

Experiment: NCI Yeast Anticancer Drug Screen. Data for the wt2 strain (AID 169);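 also: 0% = growth of vehicle-treated yeast cultures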
Conditions: S. cerevisiae wt2 strain growth inhibition, active compounds read high
Protocol: Growth inhibition of yeast strains with defined genetic alterations is measured as a screen for potential anti-cancer activity. Selected strains with alterations in DNA damage repair or cell cycle control were exposed to compounds and growth inhibition was measured relative to vehicle treated controls. The strain used in this assay is wt2

Measured: growth inhibition

Nc1ccc(/C=C/c2ccc3cccnc3c2)cc1
inactive: at 1.2 µM 1% | at 3.7 µM 8% | at 11.0 µM -2% | at 33.0 µM -4% | at 100.0 µM 9%

N#CCC(=O)N/N=C(\c1ccccc1)C(c1ccccc1)C1(O)C(=O)Nc2c(Cl)ccc(Cl)c21 (stereo not given)
inactive: at 1.2 µM 0% | at 3.7 µM 8% | at 11.0 µM -3% | at 33.0 µM -3% | at 100.0 µM 1%

O=C1CSC(c2ccccc2)N1c1ccc(-c2ccc(-n3c(-c4ccccc4)nc4ccccc4c3=O)cc2)cc1 (stereo not given)
inactive: at 1.2 µM 0% | at 3.7 µM -3% | at 11.0 µM -2% | at 33.0 µM 7% | at 100.0 µM 28%

CN(C)/C(=N/C(=S)Nc1ccccc1)SCc1ccccc1
inactive: at 1.2 µM -2% | at 3.7 µM -2% | at 11.0 µM 0% | at 33.0 µM 11% | at 100.0 µM 14%

O=[N+]([O-])c1cn[n+]([O-])c2ccccc12
inactive: at 1.2 µM -18% | at 3.7 µM 5%
active: at 11.0 µM 75% | at 33.0 µM 100% | at 100.0 µM 99%

COc1cccc(C(NC2=NCCC=N2)c2cc3c(cc2O)OCO3)c1O (stereo not given)
inactive: at 1.2 µM 0% | at 3.7 µM 1% | at 11.0 µM 5% | at 33.0 µM 18% | at 100.0 µM 25%

NC(CS)C(=O)NCCNc1ccc(NCCNC(=O)C(N)CS)c2c1C(=O)c1c(O)ccc(O)c1C2=O (stereo not given)
inactive: at 1.2 µM -19% | at 3.7 µM -57% | at 11.0 µM -63% | at 100.0 µM 64%
active: at 33.0 µM 81%

O=c1[nH]c2c([N+](=O)[O-])cccc2c2ccccc12
active: at 100.0 µM 84%
inactive: at 1.2 µM -2% | at 3.7 µM 6% | at 11.0 µM -1% | at 33.0 µM 12%
